Each structure is given as a SMILES string. Several values for one entry are separate records, joined by “and”; a condition that tells them apart may be missing. Equal values may be shown once. About 83,000 compounds went through this panel and 20% of them were active in at least one assay; those are over-represented in the sample as a whole.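 Testing used 96-well plates and a 48-hour single-concentration exposure. Example: -40 means 40% of the starting cells died.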 Activity calls are given as the source filed them. The calls were made as follows: active = growth percent below 10; inactive = the rest.

The subject of this assay is MDA-MB-468 breast. Briefly: NCI-60 one-dose screen, 48 h (100 = growth as untreated, 0 = no growth, -100 = all killed). To be noted: 10 µM unless noted.
Take `COc1ncc(-c2ccc3nc(N)n(-c4ccccc4C(F)(F)F)c(=O)c3c2)cc1S(=O)(=O)Nc1ccc(F)cc1F`: the growth was -37.3% (active).
Take `Nc1ccccc1-c1ccc(-c2ccc(Cl)cc2)c2c1[nH]c1ccccc12`: the growth is 91.5% (inactive).
Turning to `C=C1C(=O)C2CCN1CC2`, the growth was 101% (inactive).
With `CC/C(=C(/c1ccc(OCCN(C)C)cc1)c1ccc(OC(=O)CCCCCCCCC(=O)c2c(C)[nH]c(/C=C3\N=C(c4ccc[nH]4)C=C3OC)c2C)cc1)c1ccccc1`, the growth was 53.4% (inactive).
Then `Cc1ccc(S(=O)(=O)Nc2nc3ccccc3nc2Nc2ccc3nsnc3c2)cc1`, with 27.4% (inactive) and 35.8% (inactive); and `c1cc2ccc3cc2cc1CNCCOCCNCc1ccc2ccc(cc2c1)CNCCOCCNC3`, with -68% (active); and `O=[N+]([O-])c1ccc(CO)cc1`, with 0.448% (active).
As to `CCc1ccc(Oc2c(-c3ccc(OCc4ccc(Cl)cc4)cc3O)nn(C)c2C(F)(F)F)cc1`, the growth was -11.1% (active).
As for `COc1cccc(Cc2cc(-c3ccccc3)nn(CC(=O)c3ccccc3)c2=O)c1`, the figure is 90.6% (inactive); as for `O=C(CC1(O)C(=O)Nc2c(Cl)ccc(Cl)c21)c1ccc(Cl)cc1Cl` (stereo not given), 103% (inactive); as for `CNC(=O)c1cc(Oc2ccc(NC(=O)Nc3cc(C(C)(C)C)nn3-c3ccc4ncccc4c3)c(F)c2)ccn1`, -61.8% (active).
`O=C(c1ccccc1)C(Nc1ccccc1)c1ccccc1` (stereo not given): the growth was 88.7% (inactive).
Turning to `COc1ccc(C(=O)/C=C/c2cccc([N+](=O)[O-])c2)c(OC)c1`, the growth is -3.24% (active).
As for `CC(SC(C)C(=O)N/N=C/c1cccc(Cl)c1)C(=O)N/N=C\c1cccc(Cl)c1` (stereo not given), the figure is 97.4% (inactive); as for `Cc1nn(-c2ccccc2)c2nc(C)n(-c3ccc(Br)cc3)c(=O)c12`, -5.99% (active).
As for `O=C(N/N=C/[C@H](O)[C@H](O)[C@H](O)CO)c1ccc(NC(=O)c2cccnc2)cc1`, the figure is 113% (inactive).
As for `O=S(=O)(NCCNc1nccc(-c2c(-c3ccc(F)c(O)c3)nc3sccn23)n1)c1ccc(F)cc1`, the growth is 29.3% (inactive).
Turning to `CCCCCCCCCCCCc1ccc([N+](CC)(CC)CC)cc1`, the growth is -5.49% (active).
Regarding `CC(=O)Nc1cc(N2CCOCC2)c2nc(NC(=O)c3[nH]c(C)c(Cl)c3Cl)sc2c1`, the growth is 47.7% (inactive).
Then `O=C(OC1CCCC1)c1ccccc1Cl`, with 132% (inactive); and `O=C(Nc1ccc(OS(=O)(=O)c2ccc(F)cc2)cc1)C12CC3CC(CC(C3)C1)C2`, with 39.4% (inactive); and `O=C(CCc1nnc(SCc2ccccc2)s1)c1nc2ccccc2[nH]1`, with 103% (inactive).
As for `COc1ccc(CNCCCN2C(=O)c3ccc4c5c(ccc(c35)C2=O)C(=O)N(CCCNCCCCNCCCN)C4=O)c(OC)c1OC`, the figure is -85.6% (active).
Then `Clc1ccc(N2N=C(c3cccc(Nc4ccncc4)c3)CC2c2ccc3c(c2)OCO3)cc1` (stereo not given), with 62.1% (inactive).
As for `COc1ccc2c(=O)cc(C(Cl)(Cl)Cl)oc2c1`, the growth was -81.2% (active).
Then `Cc1ccc(S(=O)(=O)Nc2cccc3[nH]c(C(F)(F)F)nc23)cc1`, with 5.86% (active); and `C=C(C)[C@@H]1CC[C@]2(C)[C@H](CC=C3[C@@H]4[C@H](C)[C@@H](C)CC[C@]4(CO)CC[C@]32C)[C@@]1(C)CCCN`, with -54.7% (active).
On to `CC(C)(C)c1ccc(Cn2cc(CSc3nc4ccccc4s3)nn2)cc1`, for which the growth is 93.6% (inactive).
As for `Nc1nc(N)c2c(ccc3nccc32)[nH]1`, the growth is 34.9% (inactive).
Then `O=c1nc(Nc2ccc([N+](=O)[O-])cc2O)sc2ccccc12`, with 34.3% (inactive); and `O=C(COc1ccc(C2SCC(=O)N2c2ccc(F)cc2)cc1)c1ccccc1` (stereo not given), with 89.1% (inactive).
For `COc1cc(-c2nnc(SCc3ccc(O)c4ncccc34)n2-c2ccccc2)cc(OC)c1OC`, the growth was -10.1% (active).
Then `CC1=C[C@H]2c3c(c(O)c(O)c4oc5cc(O)cc(O)c5c(=O)c34)[C@H](c3cc(O)c(O)c4oc5cc(O)cc(O)c5c(=O)c34)[C@H]2C(C)(C)C1`, with 3.99% (active) and -26.3% (active); and `Cc1cn(-c2cc(C(=O)Nc3cccc(C#Cc4cccc5[nH]nc(N)c45)c3)cc(C(F)(F)F)c2)cn1`, with 69.6% (inactive).
Take `CCN(CC)CCOc1ccccc1C`: the growth was 118% (inactive).
As for `Nc1cc(N)nc(SCC(=O)O)n1`, the figure is 108% (inactive); as for `C#CCO[C@H]1CC(CC#C)(CC#C)C(=O)[C@@H]2[C@H]1[C@H]1C[C@@H]3[C@@]4(C)CCC[C@@](C)(C(=O)OC)[C@@H]4CC[C@@]23C=C1C(C)C`, 94.7% (inactive); as for `COc1ccc(C(=O)/C=C/c2ccc(OCc3ccc(Cl)cc3)c(OC)c2)cc1OC`, 50.9% (inactive).
For `COC(=O)/C=C1/SC(=NCc2ccccc2)N(CCc2c[nH]c3ccccc23)C1=O`, the growth is 81.1% (inactive).
As for `C/C(=C/CCC(C)[C@@H]1CC[C@]2(C)C3=C(CC[C@@]12C)[C@@]1(C)CCC(=O)C(C)(C)[C@@H]1CC3)C(=O)O` (stereo not given in full), the figure is -60.4% (active).

Source of the values: PubChem BioAssay (NCI).
